Experimental data reported in publication PMC5540273 (PLoS ONE, 2017).

The molecules below were run on ALK. Details: concentration: 1 μM, replicates: in singlicate; n = 1.
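Also: KINOMEscan kinase panel screen.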

SMILES | %Inh
Cl.c1ccc(-c2ccc3c(Nc4ccc5[nH]ccc5c4)ccnc3c2)nc1 [GW440138] | 25%
Nc1n[nH]c2cnc(-c3ccccc3)cc12 [SB-642124] | 30%
CN(C)Cc1ccc(-c2ccc3c(Nc4ccc(Oc5ccccn5)cc4)ccnc3c2)o1 [GW567148] | 22%
CC(C)(C)c1ccc2nccc(Nc3cccc(O)c3)c2c1 [GW856795] | 39%
O=c1[nH]cc(-c2ccc(N3CCOCC3)cc2)c2sc(-c3cn[nH]c3)cc12 [GSK2276055] | 4%
O=C(Nc1n[nH]c2cc(-c3ccoc3)ccc12)C1CC1 [SB-738481] | 0%
CC(=O)N1CCN(c2ccc(Nc3nccc(-c4sc(C(C)C)nc4-c4cccc(NS(=O)(=O)c5cccc(Cl)c5)c4)n3)cn2)CC1 [GSK1660437] | 7%
COc1cc2c(cc1OCCN1CCNCC1)ncc1c3ccc(C#N)cc3[nH]c21 | 26%
CNC(=O)c1ccccc1Nc1nc(Nc2ccc(N3CCOCC3)cc2)ncc1Cl.Cl [GSK1576028] | 88%
Oc1cc(Nc2ccnc3cc(I)ccc23)ccc1F [GW552771] | 34%
COc1cccc(C2=C(Nc3ccc(Cl)c(C(=O)O)c3)C(=O)NC2=O)c1 [SB-390769] | 36%
O=C(Nc1cccc(-c2nn3ccccc3c2-c2ccnc(Nc3cccc(F)c3)n2)c1)c1c(F)ccc(F)c1Cl [GSK357952] | 0%
O=C(Nc1cccc(Oc2ccc3nc(NC(=O)C4CC4)cn3n2)c1)c1ccccc1C(F)(F)F | 22%
CSc1cccc2c(-c3ccncn3)c(-c3ccc(F)cc3)nn12 [GW514786] | 29%
Cn1cc(-c2[nH]c3cc(NC(=O)[C@H](N)C4CCCCC4)cc4c3c2C=NNC4=O)cn1 | 91.3%
COc1ccc(CNC(=O)NC2CCN(c3ccnc(Nc4ccc(F)cc4)n3)CC2)cc1 [GSK1379788] | 20%
COc1cccc(NC(=O)NC2CCN(c3ccnc(Nc4cc(OC)c(OC)c(OC)c4)n3)C2)c1 (stereo not shown) [GSK1379763] | 45%
O=C(Nc1n[nH]c2nc(-c3ccc(O)cc3)ccc12)C1CC1 [SB-710363] | 0%
CN1CCN(CCCNc2nccc(-c3c(-c4ccc(F)cc4)nn4cc(C(F)(F)F)ccc34)n2)CC1 [GW621581] | 9%

SMILES | %Inh
c1ccc(-c2n[nH]cc2Nc2ccnc3ccccc23)nc1 [GW694077] | 21%
CCc1ccc(-c2ccc3c(c2)-c2c(cnn2C)S(=O)(=O)N3C)cc1 | 0%
NCCCC(NC(=O)c1cc(Br)c(-c2ccnc3[nH]ccc23)s1)c1ccccc1.O=C(O)C(F)(F)F.O=C(O)C(F)(F)F (stereo not shown) [GSK1287544] | 32%
Nc1ncc(-c2cccnc2)c2scc(-c3ccc4c(c3)CCN4C(=O)Cc3ccccc3)c12 [GSK683281] | 29%
Cl.c1ccc(-c2ccc3c(Nc4ccc5[nH]ncc5c4)ccnc3c2)nc1 [GW440137] | 31%
Cc1ccc(C)c(NC(=O)NC2CCN(c3ccnc(Nc4ccc(F)cc4)n3)C2)c1 (stereo not shown) [GSK1379720] | 28%
COc1cc(Nc2nccc(-c3c(-c4cccc(NC(=O)c5c(F)cccc5F)c4)nn4ccccc34)n2)cc(OC)c1OC [GSK323521] | 14%
Fc1ccc(-c2ncn(C3CCNCC3)c2-c2ccnc(Oc3ccc(-c4ccccc4)cc3)n2)cc1 [SB-245391] | 39%
COc1cc(Nc2ncc3c(C)nc(-c4cc5ccccc5[nH]4)n3n2)cc(OC)c1OC [GW869516] | 0%
Clc1ccc(-c2nn3ncccc3c2-c2ccnc(Nc3ccc4c(c3)OCCO4)n2)cc1 [GW829116] | 0%
c1ccc(-c2cnc3nccnn23)cc1 [AH20685] | 20%
O=C(Nc1ccccc1F)NC1CCN(c2ccnc(Nc3ccc(F)cc3)n2)CC1 [GSK1379800] | 17%
Cc1occc1-c1ncc(OC[C@@H](N)Cc2c[nH]c3ccccc23)cc1-c1ccc2[nH]nc(C)c2c1.O=C(O)C(F)(F)F [GSK682037] | 24%
C[C@@H]1CC[C@@H](C(=O)Nc2ccccc2)CN1c1cc(-c2ccc3c(N)n[nH]c3c2)nc(N)n1 [GSK2286062] | 0%
COc1cc(Nc2nccc(-c3c(-c4cccc(NC(=O)c5c(F)cccc5F)c4)nn4ncccc34)n2)cc(OC)c1OC [GSK327238] | 20%
C[C@@H](Oc1cc(-n2cnc3cc(-c4ccnc(NCCS(C)(=O)=O)c4)ccc32)sc1C(N)=O)c1ccccc1Cl [GSK907232] | 18%
CN1CCN(Cc2cccc(-c3ccc4c(Nc5ccc(Oc6ccccc6)cc5)ccnc4c3)c2)CC1 [GW578342] | 23%
Cc1ccc(S(=O)(=O)Nc2ccc(Nc3nccc(Nc4cccc5[nH]ncc45)n3)cc2)cc1 [GSK581271] | 24%
